Here are results for 8 molecules from PubChem BioAssay (Tox21).

Assay [1] can be described thus: Nuclear factor erythroid 2-related factor 2/antioxidant responsive element (Nrf2/ARE) small molecule agonists: qHTS cell viability counter screen in human keratinocytes (AID 1919968; active = well fitted curve in the direction sought with a large enough effect in the repeat runs; an effect the other way counts as inactive or inconclusive; also: nearly all actives have a fitted effect of over 55% in size; also: potency is read from the fitted curve at half-maximal effect). An outline of the steps: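 Measured as CellTiter-Fluor fluorescence, this readout tracks cytotoxicity in the same wells as the ARE-luciferase screen. HaCaT reporter cells (1,500/well) received compounds after a 5 h pre-incubation and were exposed for 23 h.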

Assay [2] can be described thus: Nuclear factor erythroid 2-related factor 2/antioxidant responsive element (Nrf2/ARE) small molecule agonists: luciferase reporter gene qHTS assay in human keratinocytes (AID 1919969). Also: nearly all actives have a fitted effect of over 35% in size.
The target of assay [3] is Gonadotropin-releasing hormone receptor (Homo sapiens) (UniProt P30968). The assay can be described thus: Human gonadotropin-releasing hormone receptor (GnRHR) small molecule agonists, calcium flux assay in GnRHR-HEK293 cells (AID 1920063). Also: nearly all actives have a fitted effect of over 35% in size. An outline of the steps:
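Fluorescence kinetics (480 nm excitation, 540 nm emission; 3 min, 1 s steps) report calcium mobilisation in human GnRHR-HEK293 cells in agonist mode. Dye incubation: 1 h, 37 C.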

For assay [4], the target named is KiSS-1 receptor (Homo sapiens) (UniProt Q969F8). The assay can be described thus: Human kisspeptin (KISS1R) small molecule agonists, calcium flux assay in KISS1R-HEK293 cells (AID 1920064; active = well fitted curve in the direction sought with a large enough effect in the repeat runs; an effect the other way counts as inactive or inconclusive). Summed up: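 Measures KISS1R agonism through calcium-sensitive dye fluorescence in stably transfected HEK293 cells, read for 3 min after pin-tool compound delivery; 15-point titrations in triplicate.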

The nature of assay [5]: G protein-coupled receptor (GPCR) small molecule agonists, calcium flux assay: HEK293 wild type cell line counter screen (AID 1920065). An outline of the steps:
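Readout: fluorescence at 480 nm excitation/540 nm emission, sampled at 1 s intervals for 3 min. Cells had been cultured 18 h, then dye-loaded 1 h at 37 C before compound or ATP addition.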

The nature of assay [6]: p53 small molecule agonists, cell-based qHTS assay with human liver microsomes: qHTS cell viability counter screen (AID 1963579). Also: nearly all actives have a fitted effect of over 45% in size. Summed up:
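HLM-supplemented (0.5 mg/mL final) and NADPH-supplemented (0.5 mg/mL final) p53RE-bla cultures, 4,000 cells per well, were dosed with compounds in DMSO for 16 h at 37 C; luminescent ATP detection (CellTiter-Glo, 30 min, room temperature) quantified surviving cells.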

The nature of assay [7]: p53 small molecule agonists, cell-based qHTS assay with rat liver microsomes: qHTS cell viability counter screen (AID 1963580). Also: nearly all actives have a fitted effect of over 45% in size. An outline of the steps: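 Viability is assessed in parallel with the p53 reporter read: HCT-116 p53RE-bla cells receive compounds plus rat microsomes and NADPH (0.5 mg/mL final apiece), incubate 16 h at 37 C, and then CellTiter-Glo luminescence is recorded.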

Assay [8] is described as follows: p53 small molecule agonists, cell-based qHTS assay: qHTS cell viability counter screen (AID 1963581). Also: nearly all actives have a fitted effect of over 45% in size. An outline of the steps: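 In the same plates used for the p53 bla reporter, HCT-116 cells given compounds for 16 h at 37 C received CellTiter-Glo; luminescence was recorded 30 min later at room temperature.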
Assay [9] in a line: p53 small molecule agonists, cell-based qHTS assay (AID 1963582; active = well fitted activation curve with a large enough effect in the signal ratio in the repeat runs, not every such curve was filed as active; the % refers to the signal ratio). An outline of the steps: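 Compounds are pin-transferred in DMSO onto p53RE-bla cells and incubated 16 h at 37 C. The B/G FRET beta-lactamase substrate is then applied for 2 h at RT and fluorescence recorded.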
The target of assay [10] is 5-hydroxytryptamine receptor 2A (Homo sapiens) (UniProt P28223). The assay can be described thus: 5-hydroxytryptamine receptor 2A (HTR2A) small molecule agonists, cell-based qHTS assay (AID 1963587). Also: nearly all actives have a fitted effect of over 30% in size. Summed up: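 CHO cells stably expressing human HTR2A, plated 18 h, loaded with calcium dye 1 h at 37 C. Agonist mode: compounds added and intracellular calcium fluorescence recorded kinetically for 2 min at 1 sec intervals.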

For assay [11], the target named is Muscarinic acetylcholine receptor M1 (Homo sapiens) (UniProt P11229). The assay can be described thus: Cholinergic receptor muscarinic 1 (CHRM1) small molecule antagonists, cell-based qHTS assay (AID 1963588). Also: nearly all actives have a fitted effect of over 40% in size. Summed up: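 CHRM1-CHO calcium-flux assay, antagonist mode. Cells were seeded 18 h, dye-loaded 1 h at 37 C and given compound for 5 min at RT, then acetylcholine was added at 50nM. FDSS fluorescence was read 3 min; 15 concentrations, three runs.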

Assay [12] shares this target. The assay can be described thus: Cholinergic receptor muscarinic 1 (CHRM1) small molecule agonists, cell-based qHTS assay (AID 1963589). Also: nearly all actives have a fitted effect of over 35% in size. An outline of the steps: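 Each compound was tested at 15 concentrations across three independent runs on dye-loaded CHO cells stably expressing human CHRM1, reading intracellular calcium fluorescence kinetically at 1 sec intervals.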

The nature of assay [13]: cAMP Responsive Elements (CRE) small molecule agonists, cell-based qHTS assay (AID 1963590). Summed up:
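Cell line: CRE-bla HEK 293T; medium DMEM/10% dialyzed FBS/0.1 mM NEAA/1 mM pyruvate/25 mM HEPES; 3 h compound exposure; beta-lactamase FRET readout after 2 h substrate loading at RT.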

Assay [14] deals with Beta-2 adrenergic receptor (Homo sapiens) (UniProt P07550). The assay can be described thus: Adrenergic beta2 receptor (ADRB2) small molecule agonists, cell-based qHTS assay (AID 1963593).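 Also: CHO cells stably overexpressing human ADRB2.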 Summed up: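 CHO cells stably over-expressing ADRB2 were plated overnight at 37C, then dosed with compounds plus a stimulation mix containing 100uM IBMX and 25uM Ro-20-1724 for 0.5hr at room temperature. cAMP was measured by HTRF competition, 1hr.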

In assay [15] the target is D(2) dopamine receptor (Homo sapiens) (UniProt P14416). The assay can be described thus: Dopamine D2 receptor (DRD2) small molecule agonists, cell-based qHTS assay (AID 1963594). Also: nearly all actives have a fitted effect of over 35% in size. An outline of the steps: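 HEK293 cells stably expressing human DRD2, pre-treated with PDE inhibitor Ro20-1724 (0.1 mM final) and compound 10 min at room temperature, then stimulated with NKH477 (200nM […]) for 30 min. cAMP read by HTRF (665/620 nm).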

Assay [16] has the same target. The assay can be described thus: Dopamine D2 receptor (DRD2) small molecule antagonists, cell-based qHTS assay (AID 1963595; active = well fitted inhibition curve with a large enough effect in the signal ratio in the repeat runs, with a control signal flat; the % refers to the signal ratio). Summed up: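 HEK293 cells stably expressing DRD2 were preincubated with 0.1 mM Ro20-1724, then with compound for 10 min at room temperature. Cells were stimulated with 200 nM NKH477 plus 12 nM quinpirole for 30 min, and cAMP was read by HTRF.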

Assay [17] is described as follows: p53 small molecule agonists, cell-based qHTS assay with rat liver microsomes (AID 1963578). An outline of the steps: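 Compound in DMSO added to p53RE-bla cells 5 h post-plating; rat microsomes/NADPH 0.5 mg/mL final; 16 h, 37 C; LiveBLAzer 2 h RT.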
Assay [18] deals with Beta-2 adrenergic receptor (Homo sapiens) (UniProt P07550). The assay can be described thus: Adrenergic beta2 receptor (ADRB2) small molecule antagonists, cell-based qHTS assay (AID 1963592). Also: series mostly up to about 92 µM; nearly all actives have a fitted effect of over 50% in size. An outline of the steps: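 Cells (CHO, stable ADRB2 overexpression) incubated 18-20hr at 37C; compounds added from DMSO; agonist mix (1nM isoproterenol, 100uM IBMX, 25uM Ro-20-1724) added; 0.5hr RT; d2-cAMP and anti-cAMP-cryptate added; 1hr RT; 665/615 nm read.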

Assay [19] concerns the target 5-hydroxytryptamine receptor 2A (Homo sapiens) (UniProt P28223). The assay can be described thus: 5-hydroxytryptamine receptor 2A (HTR2A) small molecule antagonists, cell-based qHTS assay (AID 1963586). Also: nearly all actives have a fitted effect of over 45% in size. Also: potency is read from the fitted curve at half-maximal effect. Summed up:
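Antagonist-mode intracellular calcium assay: DOI (4 nM) added after 5 min compound pre-incubation at room temperature to dye-loaded HTR2A-CHO cells. Fluorescence followed for 3 min, sampled every second.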

Assay [20] is described as follows: cAMP Responsive Elements (CRE) small molecule antagonists, cell-based qHTS assay (AID 1963591; active = well fitted inhibition curve with a large enough effect in the signal ratio in the repeat runs, not every such curve was filed as active; the % refers to the signal ratio). Summed up: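 Inhibition of NKH477-driven (0.25 uM final) CRE-beta-lactamase signal in HEK293T cells, 3 h compound exposure at 37 °C, detected by FRET substrate fluorescence.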

Unmarked numbers belong to inactive results. Results filed as inconclusive are left out. Activity calls are given as the source filed them. Unless noted, calls follow the shape of the full dose curve.

KiSS-1 receptor (Homo sapiens), sequence (Q969F8 whole entry, looked up): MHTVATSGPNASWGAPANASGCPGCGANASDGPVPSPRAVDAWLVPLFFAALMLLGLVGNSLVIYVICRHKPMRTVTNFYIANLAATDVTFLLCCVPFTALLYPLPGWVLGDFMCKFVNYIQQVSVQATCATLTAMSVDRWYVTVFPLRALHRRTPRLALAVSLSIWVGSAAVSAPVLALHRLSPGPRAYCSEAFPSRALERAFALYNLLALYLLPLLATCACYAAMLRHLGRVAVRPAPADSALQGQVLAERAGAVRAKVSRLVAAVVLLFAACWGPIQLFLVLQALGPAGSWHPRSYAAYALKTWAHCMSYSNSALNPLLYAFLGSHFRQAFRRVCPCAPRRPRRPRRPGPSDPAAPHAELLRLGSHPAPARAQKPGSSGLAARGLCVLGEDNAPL
5-hydroxytryptamine receptor 2A (Homo sapiens), sequence (P28223 whole entry, looked up): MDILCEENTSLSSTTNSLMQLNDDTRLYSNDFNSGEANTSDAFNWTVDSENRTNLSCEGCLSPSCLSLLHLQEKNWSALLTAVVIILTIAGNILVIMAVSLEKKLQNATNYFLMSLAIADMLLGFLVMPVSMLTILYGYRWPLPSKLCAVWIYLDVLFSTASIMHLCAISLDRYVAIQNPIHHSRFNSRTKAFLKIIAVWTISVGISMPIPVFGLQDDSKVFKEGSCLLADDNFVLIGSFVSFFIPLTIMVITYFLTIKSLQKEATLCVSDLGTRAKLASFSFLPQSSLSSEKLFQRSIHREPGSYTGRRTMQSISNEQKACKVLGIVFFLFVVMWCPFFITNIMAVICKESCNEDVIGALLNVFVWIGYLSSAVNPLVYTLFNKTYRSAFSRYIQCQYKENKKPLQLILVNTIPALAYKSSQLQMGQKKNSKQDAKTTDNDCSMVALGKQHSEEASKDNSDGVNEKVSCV
Muscarinic acetylcholine receptor M1 (Homo sapiens), sequence (P11229 whole entry, looked up): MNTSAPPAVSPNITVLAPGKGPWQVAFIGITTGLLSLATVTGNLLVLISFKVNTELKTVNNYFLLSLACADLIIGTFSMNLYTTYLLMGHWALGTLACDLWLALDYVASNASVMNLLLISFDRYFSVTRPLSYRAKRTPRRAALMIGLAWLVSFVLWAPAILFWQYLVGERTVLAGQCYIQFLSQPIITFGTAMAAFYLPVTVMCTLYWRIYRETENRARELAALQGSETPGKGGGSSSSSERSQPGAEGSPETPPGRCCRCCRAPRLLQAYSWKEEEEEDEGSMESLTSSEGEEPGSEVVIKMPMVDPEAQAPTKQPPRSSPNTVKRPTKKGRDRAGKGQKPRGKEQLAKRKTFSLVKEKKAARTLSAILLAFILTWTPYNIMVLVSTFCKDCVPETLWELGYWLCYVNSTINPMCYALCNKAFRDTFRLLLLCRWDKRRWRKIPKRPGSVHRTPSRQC
Beta-2 adrenergic receptor (Homo sapiens), sequence (P07550 whole entry, looked up): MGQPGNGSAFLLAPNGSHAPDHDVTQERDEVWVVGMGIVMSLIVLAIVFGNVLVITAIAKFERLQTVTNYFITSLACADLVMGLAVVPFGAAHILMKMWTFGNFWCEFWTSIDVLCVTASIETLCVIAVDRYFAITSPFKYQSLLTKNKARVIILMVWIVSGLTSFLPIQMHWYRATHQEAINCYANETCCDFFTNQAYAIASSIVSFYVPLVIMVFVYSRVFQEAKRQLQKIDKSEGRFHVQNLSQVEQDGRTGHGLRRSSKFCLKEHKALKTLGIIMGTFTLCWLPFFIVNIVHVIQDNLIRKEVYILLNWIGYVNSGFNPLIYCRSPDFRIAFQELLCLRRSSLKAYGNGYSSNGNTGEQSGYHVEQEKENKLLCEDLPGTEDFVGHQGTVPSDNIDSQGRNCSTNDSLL
Gonadotropin-releasing hormone receptor (Homo sapiens), sequence (P30968 whole entry, looked up): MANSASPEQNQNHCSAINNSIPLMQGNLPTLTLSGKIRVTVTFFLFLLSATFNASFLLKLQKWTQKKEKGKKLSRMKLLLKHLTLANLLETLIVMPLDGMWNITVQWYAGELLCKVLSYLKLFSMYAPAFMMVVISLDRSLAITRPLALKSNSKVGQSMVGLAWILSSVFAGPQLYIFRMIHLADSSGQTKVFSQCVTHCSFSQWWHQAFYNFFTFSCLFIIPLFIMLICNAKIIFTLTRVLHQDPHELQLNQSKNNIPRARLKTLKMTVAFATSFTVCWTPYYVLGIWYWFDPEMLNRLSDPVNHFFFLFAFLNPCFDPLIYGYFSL
D(2) dopamine receptor (Homo sapiens), sequence (P14416 whole entry, looked up): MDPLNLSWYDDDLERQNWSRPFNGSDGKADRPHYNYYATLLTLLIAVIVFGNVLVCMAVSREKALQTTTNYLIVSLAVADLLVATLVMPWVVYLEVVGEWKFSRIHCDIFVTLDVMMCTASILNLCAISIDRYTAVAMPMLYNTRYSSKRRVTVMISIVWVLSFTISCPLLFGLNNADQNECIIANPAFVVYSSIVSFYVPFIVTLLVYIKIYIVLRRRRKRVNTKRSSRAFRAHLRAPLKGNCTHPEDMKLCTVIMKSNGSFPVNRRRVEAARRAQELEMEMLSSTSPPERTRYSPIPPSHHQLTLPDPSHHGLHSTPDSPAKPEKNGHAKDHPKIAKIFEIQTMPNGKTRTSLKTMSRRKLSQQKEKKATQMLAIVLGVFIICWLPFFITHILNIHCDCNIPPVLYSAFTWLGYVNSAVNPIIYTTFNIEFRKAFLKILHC

With `Cc1cc2nc(N)sc2cc1C`, the Potency result in [1], in assay [2], in [3], in [4], in assay [5] and in [6] was “inactive” each time. Besides, the Potency result in [7], in assay [8], in assay [9], in [10], in [11] and in [12] was “inactive” each time. The Potency entry in assay [13], in [14], in assay [15] and in assay [16] was “inactive” each time.
With `Cc1ccc(NC(=O)c2ccc(CN3CCN(C)CC3)cc2)cc1Nc1nccc(-c2cccnc2)n1`, the Potency entry in assay [1], in assay [2], in assay [3], in assay [4], in assay [5] and in [17] was “inactive” each time. Moreover, the Potency result in [7], in [9], in [13], in assay [18], in assay [14] and in [15] was “inactive” each time. Moreover, in assay [16], the Potency entry was “inactive”.
On to `CC(COc1ccccc1)NN` (stereo not given), for which the Potency result in assay [1], in assay [2], in [3], in assay [4], in assay [5] and in assay [17] was “inactive” throughout. The Potency entry in assay [7], in [8], in assay [9], in assay [19], in [10] and in assay [11] was “inactive” throughout. The Potency result in assay [12], in [13], in [20], in assay [18] and in assay [16] was “inactive” throughout.
Take `CCN(CC)CCNC(=O)COc1ccc(OC)cc1`: the Potency entry in [1], in [2], in [3], in assay [4], in assay [5] and in assay [6] was “inactive” each time. In addition, the Potency entry in assay [7], in [8], in [9], in assay [19], in assay [10] and in assay [11] was “inactive” in each case. Further, the Potency result in assay [12], in [13], in assay [20], in assay [18], in assay [14] and in assay [15] was “inactive” each time. For the same molecule, the Potency result in assay [16] was “inactive”.
`Cc1cc2c(cc1CC(=O)c1sccc1S(=O)(=O)Nc1onc(C)c1Cl)OCO2`: in [1], the Potency was 4.22 µM (active). For the same molecule, the Potency entry in [2], in assay [3], in assay [4], in assay [5], in assay [6] and in assay [7] was “inactive” throughout. Also, the Potency result in assay [8], in assay [9], in assay [19], in assay [10], in assay [11] and in assay [12] was “inactive” throughout. For the same molecule, the Potency entry in [13], in [20], in assay [18], in assay [14], in [15] and in assay [16] was “inactive” in each case.
On to `COc1ccc(/C=C/c2cc(OC)cc(=O)o2)cc1`, for which the Potency result in assay [1], in assay [2], in assay [3], in assay [4], in [5] and in assay [17] was “inactive” throughout. Also, the Potency result in assay [7], in [10], in [11], in assay [12], in assay [20] and in assay [18] was “inactive” in each case. For the same molecule, the Potency result in [15] and in assay [16] was “inactive” each time. In [19], the Potency is 9.64 µM (active).
On to `C1CCC2(CCCCO2)OC1`, for which the Potency result in [1], in assay [2], in assay [3], in assay [4], in assay [5] and in assay [6] was “inactive” each time. The Potency result in assay [7], in assay [8], in assay [19], in assay [10], in assay [11] and in [12] was “inactive” in each case. The Potency result in assay [13], in assay [20], in [18], in assay [14], in [15] and in assay [16] was “inactive” throughout.
For `CC/C=C\CCOC(C)OCC` (stereo not given), the Potency entry in assay [1], in [2], in [3], in [4], in assay [5] and in assay [17] was “inactive” each time. In addition, the Potency result in assay [7], in [8], in [9], in assay [19], in [10] and in [11] was “inactive” each time. Also, the Potency result in [12], in assay [13], in assay [20], in assay [18], in assay [15] and in assay [16] was “inactive” in each case.
